Results as given in PubChem BioAssay (NCATS).
Records with an inconclusive call do not appear. The source made the active and inactive calls. Calls come from the whole dose curve; as a rule, active = well fitted curve in the direction sought with a large enough effect; inconclusive = small, poorly fitted or top-dose-only effect, or another doubt; inactive = no such curve, though single readings can be large; an effect the other way counts as inactive or inconclusive.

Assays:
CRL-7250 [1] = assay: Cytotoxic Profiling of Annotated Libraries Using Quantitative High-Throughput Screening (AID 1296008); settings: Five cell lines viability, CellTiter-Glo ATP luminescence, 48-72 h; max response: active compounds read low; note: nearly all actives have a fitted effect of over 60% in size; for max response: % is set by controls: 0 for no effect and ±100 for the full control effect
Summary of the method: (§1)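 Cells exposed to compounds for 48 or 72 hr at 37 degrees Celsius. Viability read as ATP-coupled luminescence with CellTiter-Glo after 10 min at room temperature.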

HEK293 = assay: as above; settings: Five cell lines viability, CellTiter-Glo ATP luminescence, 48-72 h; max response: active compounds read low
Summary of the method: as §1

HaCat [2] = assay: as above; settings: Five cell lines viability, CellTiter-Glo ATP luminescence, 48-72 h; max response: active compounds read low
Summary of the method: as §1

KB-3-1 = assay: as above; settings: Five cell lines viability, CellTiter-Glo ATP luminescence, 48-72 h; max response: active compounds read low
Summary of the method: as §1

NIH3T3 [3] = assay: as above; settings: Five cell lines viability, CellTiter-Glo ATP luminescence, 48-72 h; max response: active compounds read low
Summary of the method: as §1

MCC-13 = assay: qHTS assay to identify novel small-molecules to repurpose for Merkel cell carcinoma treatment (AID 1296009); settings: MCC and control cell lines, CellTiter-Glo viability, 72 h; series mostly up to 46 µM; note: nearly all actives have a fitted effect of over 60% in size; note: potency is the fitted concentration of half-maximal effect
Summary of the method: (§2)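 Cells were incubated with compound for 72 hr at 37 degree celsius before CellTiter-Glo addition. Luminescence was normalized with no-cell wells as full cytotoxicity and DMSO as baseline.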

MCC-26 = assay: as above; settings: MCC and control cell lines, CellTiter-Glo viability, 72 h; series mostly up to 46 µM
Summary of the method: as §2

MKL-1 = assay: as above; settings: MCC and control cell lines, CellTiter-Glo viability, 72 h; series mostly up to 46 µM
Summary of the method: as §2

MKL-2 = assay: as above; settings: MCC and control cell lines, CellTiter-Glo viability, 72 h; series mostly up to 46 µM
Summary of the method: as §2

UISO = assay: as above; settings: MCC and control cell lines, CellTiter-Glo viability, 72 h; series mostly up to 46 µM
Summary of the method: as §2

WaGa = assay: as above; settings: MCC and control cell lines, CellTiter-Glo viability, 72 h; series mostly up to 46 µM
Summary of the method: as §2

HACAT [4] = assay: as above; settings: MCC and control cell lines, CellTiter-Glo viability, 72 h; at 44.8 µM (top of the series) unless noted
Summary of the method: as §2

W2 = assay: qHTS profiling for inhibitors of Plasmodium falciparum proliferation (AID 504749); settings: P. falciparum in erythrocytes, SYBR Green DNA, 72 h; series mostly up to 28.7 µM
Summary of the method: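 Readout was DNA-dye fluorescence from lysed cultures, ex 485/em 535 nm. Parasitized red cells had grown 72 h with compound; data scaled between 0.29 uM artemisinin and DMSO wells and corrected using vehicle-only plates.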

NIH3T3 [5] = assay: qHTS assay to identify novel small-molecules to repurpose for Merkel cell carcinoma treatment (AID 1296009); settings: MCC and control cell lines, CellTiter-Glo viability, 72 h; at 44.8 µM (top of the series) unless noted; note: nearly all actives have a fitted effect of over 60% in size; note: potency is the fitted concentration of half-maximal effect
Summary of the method: as §2

C33A = assay: Primary qHTS to identify gynecologic anti-cancer compounds using libraries of approved drugs and bioactive compounds (AID 1345084); settings: Gynecologic cancer cell panel viability, ATPlite luminescence, 48 h; series mostly up to 57.5 µM; note: % is set by controls: 0 for no effect and ±100 for the full control effect; nearly all actives have a fitted effect of over 55% in size
Summary of the method: (§3)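 Luminescence from the ATPlite ATP-monitoring reagent indicates viable cell number; lower signal means cytotoxicity. Cells received compound 16 h after seeding and were exposed for 48 h across five concentrations.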

CASKI = assay: as above; settings: Gynecologic cancer cell panel viability, ATPlite luminescence, 48 h; series mostly up to 57.5 µM
Summary of the method: as §3

Es-2 = assay: as above; settings: Gynecologic cancer cell panel viability, ATPlite luminescence, 48 h; series mostly up to 57.5 µM
Summary of the method: as §3

CRL-7250 [6] = assay: qHTS assay to identify novel small-molecules to repurpose for Merkel cell carcinoma treatment (AID 1296009); settings: MCC and control cell lines, CellTiter-Glo viability, 72 h; at 44.8 µM (top of the series) unless noted; note: nearly all actives have a fitted effect of over 60% in size; note: potency is the fitted concentration of half-maximal effect
Summary of the method: as §2

O=c1cccc2n1CC1CNC[C@H]2C1
inactive: max response (CRL-7250 [1]) -0.274% | max response (HEK293) -2.71% | max response (HaCat [2]) -12.2% | outcome (KB-3-1) | max response (NIH3T3 [3]) -3.34% | Potency (MCC-13) | Potency (MCC-26) | Potency (UISO)
active: Potency (MKL-1) 14800 nM | Potency (MKL-2) 2640 nM | Potency (WaGa) 2350 nM

C#C[C@]1(O)C=C[C@@H]2[C@@H]3CCC4=CC(=O)CC[C@@H]4[C@H]3CC[C@@]21CC
inactive: max response (CRL-7250 [1]) -4.4% | max response (HEK293) -3.75% | outcome (HaCat [2]) | max response (NIH3T3 [3]) -5.86% | outcome (HACAT [4]) | Potency (MCC-13) | Potency (MCC-26) | Potency (MKL-1) | Potency (MKL-2) | Potency (UISO) | Potency (WaGa)

Cc1ccc(Cl)c(O)c1
inactive: Potency (W2) | max response (CRL-7250 [1]) 3.13% | max response (HEK293) -16.6% | max response (HaCat [2]) -3.88% | max response (KB-3-1) -1.89% | outcome (NIH3T3 [3]) | Potency (MCC-13) | Potency (MCC-26) | Potency (MKL-1) | Potency (MKL-2) | outcome (NIH3T3 [5]) | Potency (UISO) | Potency (WaGa) | Potency (C33A) | Potency (CASKI) | Potency (Es-2)

C[C@]12CCC(=O)C(O)=C1CC[C@@H]1[C@H]3CCC(=O)[C@@]3(C)CC[C@@H]12
inactive: Potency (W2) | max response (CRL-7250 [1]) -0.395% | max response (HEK293) -10.2% | max response (HaCat [2]) -3.05% | max response (KB-3-1) 3.15% | max response (NIH3T3 [3]) 4.69% | Potency (MCC-13) | Potency (MCC-26) | Potency (MKL-1) | Potency (MKL-2) | Potency (UISO) | Potency (WaGa)

CC(C)(C)c1cc(C=C(C#N)C#N)cc(Br)c1O
inactive: outcome (CRL-7250 [1]) | max response (HEK293) -8.76% | max response (HaCat [2]) 3.48% | outcome (NIH3T3 [3]) | outcome (CRL-7250 [6]) | Potency (MCC-13) | Potency (MKL-1) | Potency (MKL-2) | outcome (NIH3T3 [5]) | Potency (UISO) | Potency (WaGa)

CCOCCOC(C)=O
inactive: max response (CRL-7250 [1]) -13% | max response (HEK293) -1.29% | max response (HaCat [2]) -11.2% | max response (KB-3-1) -19.2% | max response (NIH3T3 [3]) -2.47% | Potency (MCC-13) | Potency (MCC-26) | Potency (MKL-1) | Potency (MKL-2) | Potency (UISO) | Potency (WaGa) | Potency (C33A) | Potency (CASKI) | Potency (Es-2)
